# Laboratory results as given in PubChem BioAssay (NCATS).
# Inconclusive results are not listed. The source made the active and inactive calls. Unless noted, calls follow the shape of the dose curve; as a rule, active = well fitted curve in the direction sought with a large enough effect; inconclusive = small, poorly fitted or top-dose-only effect, or another doubt; inactive = no such curve, though single readings can be large; an effect the other way counts as inactive or inconclusive. *1 amine or outer side, *2 acyl side, *3 side chain or, on linkers, in order; H or OH if unused. Where a SMILES comes first, the peptide text is derived from it. Non-standard residues stand in square brackets, D forms with d. Residues, ends and D or L forms follow the SMILES beside them. Bridges are numbered along the chain shown (N, C = ends). Roman numbers before positions name the chains, in order. [ ]: non-standard residue; d: D form. ξ: configuration not given here. Actinocin(9to1) = Cc1c2oc3c(C)ccc(C(=O)[*:1])c3nc-2c(C(=O)[*:2])c(N)c1=O; Orn = NCCC[C@H](N)C(=O)O; ξNMeV = CNC(C(=O)O)C(C)C; ξV = CC(C)C(N)C(=O)O; Sar = CNCC(=O)O
# Tests used:
# [1] = qHTS assay to identify small molecule inhibitors of chordoma cells - UCH-2 (AID 1259356); also: potency is read from the fitted curve at half-maximal effect
# [2] = qHTS assay for cell viability of the p53RE-bla HCT-116 cell line (AID 743292); also: % is scaled to controls: 0 for no effect and ±100 for the full control effect; nearly all actives have a fitted effect of over 55% in size
# Procedure, shortened: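 HCT-116 p53RE-bla cells seeded 4,000/well; 5 h at 37 C; compound (DMSO) added; 16 h at 37 C; CellTiter-Glo added, 30 min RT; luminescence read.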
# [3] = qHTS assay to identify small molecule inhibitors of chordoma cells - UCH-1 (AID 1259355); also: % is scaled to controls: 0 for no effect and ±100 for the full control effect; nearly all actives have a fitted effect of over 55% in size
# Procedure, shortened: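 A 48hr growth-inhibition format: each drug tested at 15 concentrations together with added auranofin, camptothecin, doxorubicin, rubitecan and topotecan, with cell viability quantified as CellTiter-Glo luminescence.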
# [4] = qHTS profiling for inhibitors of Plasmodium falciparum (3D7) proliferation (AID 743322; call rule not given here;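 also: infected erythrocytes exposed to compound for 72 h before lysis; 100% = DMSO vehicle wells and 0% = 0.29 µM artemisinin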); settings: P. falciparum 3D7 proliferation; at 28.7 µM (top of the series) unless noted
# Procedure, shortened: (§1)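 Parasite DNA was quantified by SYBR Green I fluorescence (ex 485, em 535 nm) after overnight lysis in saponin/Triton buffer at room temperature. Cultures at 0.3% parasitemia and 2.5% hematocrit were first exposed to compound for 72 h at 37 C; signals were normalised to artemisinin (0.29 uM) and vehicle wells.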
# [5] = qHTS profiling for inhibitors of Plasmodium falciparum (DD2) proliferation (AID 743323; call rule not given here); settings: lower = more inhibition; at 28.7 µM (top of the series) unless noted
# Procedure, shortened: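 Parasite DNA quantified by SYBR Green fluorescence (ex 485, em 535 nm) after saponin/Triton lysis and overnight dark incubation. Cultures: 0.3% parasitemia, 2.5% hematocrit, 72 h, 37 C; data scaled between DMSO and 0.29 uM artemisinin.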
# [6] = qHTS profiling for inhibitors of Plasmodium falciparum (HB3) proliferation (AID 743324); settings: Plasmodium falciparum HB3 blood-stage proliferation; at 28.7 µM (top of the series) unless noted;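 also: 100% = DMSO vehicle wells and 0% = artemisinin-treated control wells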
# Procedure, shortened: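 SYBR Green fluorescence (485 ex/535 em) of lysed cultures, incubated overnight at room temperature in the dark, quantifies parasite DNA. Infected erythrocytes at 0.3% parasitemia and 2.5% hematocrit were exposed 72 h; values normalized to DMSO and 0.29 uM artemisinin controls.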
# [7] = qHTS profiling of the MIPE4 collection as inhibitors of Plasmodium falciparum (3D7) proliferation (AID 743344; call rule not given here;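 also: scaled between DMSO vehicle wells and 0.29 µM artemisinin as full inhibition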); settings: P. falciparum 3D7 in erythrocytes, SYBR Green DNA fluorescence, 72 h; at 28.5 µM (top of the series) unless noted
# Procedure, shortened: as §1
# [8] = qHTS profiling of the MIPE4 collection as inhibitors of Plasmodium falciparum (DD2) proliferation (AID 743345; call rule not given here); settings: P. falciparum Dd2 in erythrocytes, SYBR Green DNA, 72 h; at 28.5 µM (top of the series) unless noted
# Procedure, shortened: as §1
# [9] = qHTS profiling of the MIPE4 collection as inhibitors of Plasmodium falciparum (DD2) proliferation (Rep 2) (AID 743346; call rule not given here); settings: P. falciparum Dd2 in erythrocytes, SYBR Green DNA, 72 h; at 28.5 µM (top of the series) unless noted
# Procedure, shortened: as §1
# [10] = qHTS profiling of the MIPE4 collection as inhibitors of Plasmodium falciparum (HB3) proliferation (AID 743347; call rule not given here;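 also: plate controls were DMSO vehicle wells for no effect and artemisinin wells for full effect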); settings: P. falciparum HB3 in erythrocytes, SYBR Green DNA, 72 h; at 28.5 µM (top of the series) unless noted
# Procedure, shortened: as §1
smiles,measurement,setting,value
CCCCCCCCCCCCCC[n+]1ccc(C)cc1,Potency,[1],25.9 µM (active)
CCCC(=O)O[C@]1(C(=O)COC(C)=O)CC[C@H]2[C@@H]3C[C@H](F)C4=CC(=O)C=C[C@]4(C)[C@@]3(F)[C@@H](O)C[C@@]21C,Potency,[1],inactive
C=CCSSSCC=C,Potency,[1],inactive
Nc1ccn([C@H]2CS[C@@H](CO)O2)c(=O)n1,outcome,[2],inactive
same,Potency,[3],inactive
same,Potency,[1],inactive
Nc1c(Br)cc(Br)cc1CNC1CCC(O)CC1 (stereo unspecified),Potency,[1],inactive
CN(C)CCCN1c2ccccc2C(C)(C)c2ccccc21,Potency,[1],inactive
C[C@]12CCC(=O)C=C1CC[C@@H]1[C@@H]2[C@@H](O)C[C@@]2(C)[C@H]1CC[C@]2(O)C(=O)COP(=O)(O)O,Potency,[1],inactive
CN(C)CC/C=C1/c2ccccc2CSc2ccccc21,Potency,[1],inactive
CC1(C)O[C@@H]2C[C@H]3[C@@H]4CCC5=CC(=O)C=C[C@]5(C)[C@H]4[C@@H](O)C[C@]3(C)[C@]2(C(=O)CO)O1,Potency,[1],inactive
CO[C@H](C(=O)[C@@H](O)[C@@H](C)O)C1Cc2cc3cc(O[C@H]4C[C@@H](O[C@H]5C[C@@H](O)[C@H](O)[C@@H](C)O5)[C@@H](O)[C@@H](C)O4)c(C)c(O)c3c(O)c2C(=O)[C@H]1O[C@H]1C[C@@H](O[C@H]2C[C@@H](O[C@H]3C[C@](C)(O)[C@H](O)[C@@H](C)O3)[C@H](O)[C@@H](C)O2)[C@H](O)[C@@H](C)O1 (stereo partly specified),Potency,[1],inactive
O=C(O)CC/C=C\CC[C@H]1[C@@H](N2CCCCC2)[C@@H](O)C[C@@H]1OCc1ccc(-c2ccccc2)cc1,remaining parasite growth % (stronger effect = lower value),[4],58.6%
same,"activity, percent of control",[5],86.9%
same,"remaining proliferation (% of control), lower = more inhibition",[6],76.1%
"Cc1c2oc3c(C)ccc(C(=O)N[C@@H]4C(=O)NC(C(C)C)C(=O)N5CCC[C@H]5C(=O)N(C)CC(=O)N(C)C(C(C)C)C(=O)O[C@@H]4C)c3nc-2c(C(=O)N[C@@H]2C(=O)NC(C(C)C)C(=O)N3CCC[C@H]3C(=O)N(C)CC(=O)N(C)C(C(C)C)C(=O)O[C@@H]2C)c(N)c1=O (stereo partly specified) (I: T[ξV]P[Sar][ξNMeV] / II: T[ξV]P[Sar][ξNMeV]; ester I:1-I:C, II:1-II:C; linker I:N-II:N via Actinocin(9to1))",remaining parasite growth % (stronger effect = lower value),[4],-2.78%
same,"activity, percent of control",[5],-1.83%
same,"remaining proliferation (% of control), lower = more inhibition",[6],-2.59%
O=C(O)CCC(=O)C(=O)O,outcome,[2],inactive
C=C1C(=CC=C2CCC[C@@]3(C)[C@@H]2CC[C@H]3[C@H](C)CCCC(C)C)C[C@@H](O)C[C@@H]1O,"parasite growth, % of DMSO control",[7],22.5%
same,"parasite growth remaining, % of DMSO control (lower = more inhibition)",[8],65.2%
same,"parasite growth, % of control (lower = inhibition)",[9],29.8%
same,"growth, % of control",[10],19.8%
same,Potency,[1],inactive
CC(C)C[C@@H]1NC(=O)[C@H](CCCN)NC(=O)[C@H](C(C)C)NC(=O)[C@@H]2CCCN2C(=O)[C@@H](Cc2ccccc2)NC(=O)[C@H](CC(C)C)NC(=O)[C@H](CCCN)NC(=O)[C@H](C(C)C)NC(=O)[C@@H]2CCCN2C(=O)[C@@H](Cc2ccccc2)NC1=O (cyclo(V[Orn]L[dF]PV[Orn]L[dF]P)),remaining parasite growth % (stronger effect = lower value),[4],-2.61%
same,"activity, percent of control",[5],-0.499%
same,"remaining proliferation (% of control), lower = more inhibition",[6],-1.03%
same,"parasite growth, % of DMSO control",[7],6.95%
same,"parasite growth remaining, % of DMSO control (lower = more inhibition)",[8],5.43%
same,"parasite growth, % of control (lower = inhibition)",[9],6.21%
same,"growth, % of control",[10],4.03%
same,Potency,[1],8.2 µM (active)
C[C@H]1C[C@H]2[C@@H]3CCC4=CC(=O)C=C[C@]4(C)[C@@]3(F)[C@@H](O)C[C@]2(C)[C@@]1(O)C(=O)CO,outcome,[2],inactive
same,Potency,[1],inactive
IC(I)I,outcome,[2],inactive
same,Potency,[1],inactive
O=c1cc(C2=CC=CC3Sc4ccccc4SC23)oc(N2CCOCC2)c1 (stereo unspecified),remaining parasite growth % (stronger effect = lower value),[4],90.9%
same,"activity, percent of control",[5],88.7%
same,"remaining proliferation (% of control), lower = more inhibition",[6],76.5%
CCCC(=O)O[C@]1(C(=O)CCl)[C@H](C)C[C@@H]2[C@H]3CCC4=CC(=O)C=C[C@]4(C)[C@@]3(F)C(=O)C[C@@]21C,remaining parasite growth % (stronger effect = lower value),[4],0.271%
same,"activity, percent of control",[5],1.4%
same,"remaining proliferation (% of control), lower = more inhibition",[6],1.97%
same,"parasite growth, % of DMSO control",[7],7.36%
same,"parasite growth remaining, % of DMSO control (lower = more inhibition)",[8],7.93%
same,"parasite growth, % of control (lower = inhibition)",[9],32.4%
same,"growth, % of control",[10],7.79%
CC(C)=O,outcome,[2],inactive
same,Potency,[1],inactive
CC(NC(=O)Cc1cc(F)cc(F)c1)C(=O)NC(C(=O)OC(C)(C)C)c1ccccc1 (stereo unspecified),remaining parasite growth % (stronger effect = lower value),[4],103%
same,"activity, percent of control",[5],97.7%
same,"remaining proliferation (% of control), lower = more inhibition",[6],104%
CC1=C2[C@@H]([C@H](C)CC[C@H]2/C=C(\C)C(=O)O)[C@H](O)C1,outcome,[2],inactive
CC(=O)Oc1cc(C)c(OC(C)=O)c2ccccc12,Potency,[1],inactive
COC(C(=O)C(O)C(C)O)C1Cc2cc3cc(OC4CC(OC5CC(O)C(O)C(C)O5)C(O)C(C)O4)c(C)c(O)c3c(O)c2C(=O)C1OC1CC(OC2CC(OC3CC(C)(O)C(O)C(C)O3)C(O)C(C)O2)C(O)C(C)O1 (stereo unspecified),Potency,[1],inactive
COC(=O)C1=C(C)NC(C)=C(C(=O)OCCCN2CCC(c3ccccc3)(c3ccccc3)CC2)[C@H]1c1cccc([N+](=O)[O-])c1,remaining parasite growth % (stronger effect = lower value),[4],-1.45%
same,"activity, percent of control",[5],-0.102%
same,"remaining proliferation (% of control), lower = more inhibition",[6],-0.517%
O=CCCCC=O,Potency,[1],inactive
CNC1CCN(C(Cc2cccc(-c3ccncc3)c2)C(=O)c2sc3c(F)ccc(F)c3c2Cl)CC1 (stereo unspecified),remaining parasite growth % (stronger effect = lower value),[4],0.218%
same,"activity, percent of control",[5],0.386%
same,"remaining proliferation (% of control), lower = more inhibition",[6],-0.323%
